CBFb RUNX1 block – CBF-beta/RUNX1 interaction disruption; AlphaScreen CBFb-His/RUNX1-biotin binding, biochemical; Potency, µM (top dose mostly 59.8 µM), inactives show at the top dose activity, negative = inhibition, actives largely listed as inhibitors; 230,000 tested, under 10 active; Q01196+Q13951; further: % of control where 0% means no effect
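AlphaScreen binding: CBFb-His and RUNX1-biotin (30 nM each) preincubated 20 min, compound added for 15 min, then nickel and streptavidin beads for 90 min, all at room temperature. Disruption of the interaction by any mechanism counts as activity.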
HPGD block – blocks human HPGD enzyme activity; P15428; purified HPGD, NADH fluorescence kinetic, PGE2 substrate; Potency, µM, inactives show at the highest dose activity change, negative = inhibition, most hits filed as inhibitors; 4.3% of 150,000 active; AID 894; active means well fitted inhibition curve with a large enough effect, not every such curve was filed as active; inconclusive means small, poorly fitted or top-dose-only effect, or another doubt; inactive means no such curve, though single readings can be large or run the other way; further: potency means the concentration at half of the fitted maximal effect; on the % scale 0 is the no-effect control and ±100 the full control effect
Target sequence (P15428 whole entry, looked up): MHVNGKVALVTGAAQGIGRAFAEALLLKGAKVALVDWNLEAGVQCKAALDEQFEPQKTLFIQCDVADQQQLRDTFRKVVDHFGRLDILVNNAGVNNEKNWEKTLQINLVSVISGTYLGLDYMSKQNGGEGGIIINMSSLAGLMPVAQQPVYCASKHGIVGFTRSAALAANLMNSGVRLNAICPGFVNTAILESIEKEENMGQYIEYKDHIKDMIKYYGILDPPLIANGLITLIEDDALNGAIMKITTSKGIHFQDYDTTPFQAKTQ
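20 nM HPGD preincubated 15 min at room temperature with compound in 50 mM Tris-HCl pH 8, 0.01% Tween 20. Started with 1 mM NAD+ and 30 uM prostaglandin E2; NADH fluorescence (360/450 nm) read 5 times over 30-s intervals, last minus first.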
HttQ103 aggreg – reduces HttQ103-GFP aggregates in PC12 cells | AID 1688 | PC12 HttQ103-GFP aggregates, Acumen cytometry, 40 h | 1.1% of 220,000 active | Potency, µM (titrated, usually from 46.1 µM), inactives show top-dose activity change, negative = inhibition, actives largely listed as inhibitors; further: potency means the concentration at half of the fitted maximal effect; on the % scale 0 is the no-effect control and ±100 the full control effect; nearly all actives have a fitted effect of over 60% in size
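Compounds (qHTS titration) were added to PC12 cells expressing an ecdysone-driven HTT exon 1 Q103–GFP fusion after induction with 100 nM tebufenozide. Aggregate formation was measured as GFP objects in cell lysates.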
ALDH1A1 inh – blocks purified human ALDH1A1 activity; P00352; Purified ALDH1A1, NADH fluorescence, propionaldehyde substrate; Potency, µM (top dose mostly 75.3 µM), inactives show at the top dose activity, negative = inhibition, actives largely listed as inhibitors; 7.3% of 220,000 active; AID 1030; active means well fitted inhibition curve with a large enough effect, not every such curve was filed as active; inconclusive means small, poorly fitted or top-dose-only effect, or another doubt; inactive means no such curve, though single readings can be large or run the other way;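 further: potency means the concentration at half of the fitted maximal effect; plate controls were no enzyme wells and a reference inhibitor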
PNC inhibitor – blocks assembly of the perinucleolar compartment | PC3M PTB-GFP, PNC prevalence imaging, 16 h; hits give low values | 3.1% of 140,000 active | activity change (PNC), negative = inhibition, % at 10 µM;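 active means readout at or below -70, meaning at least 70% loss of cells showing the perinucleolar compartment, a nuclear body marking cancer cells; inconclusive means readout between -30 and a set limit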;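 further: plate controls were DMSO wells for no effect and camptothecin positive control wells for full effect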
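PC3M cells stably expressing PTB-GFP, 750–1000 cells/well, treated 16 h at 37 °C with compound (23 nl of library stock), in duplicate. After paraformaldehyde fixation and Hoechst stain, imaged at 20x; PNC prevalence scored by image analysis.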
HTT cytoprotect – cytoprotection in Huntington HTT-Q103 PC12 cell model; PC12 HTT-Q103 induced, cytoprotection, ATP luminescence, 40 h; Potency, µM (top dose mostly 56.4 µM), without a hit: cytoprotection (ATP increase), usual class: activators; 0.14% of 230,000 active; AID 1471; further: potency means the concentration at half of the fitted maximal effect; % of control where 0% means no effect; nearly all actives have a fitted effect of over 45% in size
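PC12 cells stably carrying ecdysone-inducible Htt exon 1 (Q103)–GFP were induced with 100 nM tebufenozide (final) alongside library compounds in a dose series. Cytoprotection was scored as retained ATP by ATPlite luminescence.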
Numbers without * were called inactive; ? = inconclusive; · = not tested or not shown; [ ] = remark or other dose. Most compounds without a hit are left out; they make up all but 11% or so of the library. Unless noted, the call rests on the fitted dose curve; in most records, active means well fitted curve in the direction sought with a large enough effect; inconclusive means small, poorly fitted or top-dose-only effect, or another doubt; inactive means no such curve, though single readings can be large; an effect the other way counts as inactive or inconclusive.

SMILES	CBFb RUNX1 block	HPGD block	HttQ103 aggreg	ALDH1A1 inh	PNC inhibitor	HTT cytoprotect
COc1ccc(C(=O)NCc2cccnc2)cc1OC	8.8%	-13.4%	6.4%	25.1µM*	?	1.2%
C=CCSc1nnc(-c2ccc(Cl)cc2Cl)o1	2.8%	11.2µM*	-6.2%	-12.5%	13.5	-44.5%[10 µM]
COCOc1ccc(OC)cc1C(=O)/C=C/c1ccc(OC)c(Br)c1	-10.5%	-13.5%	·	2.9%	·	-46.1%
CCN(N=Nc1cccc([N+](=O)[O-])c1)c1cccc([N+](=O)[O-])c1	-4.4%	-17.2%	6.0%[9.22 µM]	?	13.3	15.8%
O=C(CN1C(=O)NC2(CCCCCC2)C1=O)N1CCC(Cc2ccccc2)CC1	1.4%	0.0%	-15.4%	22.4µM*	-13.1	4.8%[10 µM]
CCOc1ncccc1C(=O)OCc1cc(=O)n2c(n1)sc1ccccc12	·	·	·	·	·	6.2%[10 µM]
CCOc1ccc2nc(SCCNS(=O)(=O)c3ccccc3)sc2c1	11.7%	-3.9%	4.1%	1.5%	-113.0*	-0.2%[10 µM]
Cc1cccc(NC(=O)C(c2ccccc2Cl)N2CCOCC2)c1 (centres undefined)	1.9%	·	-16.7%	25.1µM*	·	-10.3%
Cc1ccc(S(=O)(=O)N2CCC(C(=O)O)(c3ccccc3)CC2)cc1	·	-4.1%	·	0.5%[13.5 µM]	·	-9.4%[10 µM]
O=C(CN1CCOCCOCCN(CC(=O)Nc2ccccc2)CCOCC1)Nc1ccccc1	4.9%	·	11.5%	22.4µM*	8.6	-1.4%
O=S(=O)(NC1CCN(Cc2ccccc2)CC1)c1ccc2ccccc2c1	-9.7%	·	-0.1%	22.4µM*	·	-25.2%[10 µM]
CCCC(=O)Nc1ccc(NC(=O)c2ccccc2Cl)nc1	5.4%	-1.5%	-14.1%	-1.6%	-84.0*	-51.6%[10 µM]
CC(=O)OCC(NC(=O)C1CCCN1C(=O)OC(C)(C)C)C1OC(n2cc(F)c(=O)[nH]c2=O)C(OC(C)=O)C1OC(C)=O (centres undefined)	5.9%	·	·	·	·	·
CCCC(c1cc(C(C)(C)C)c(O)cc1C)c1cc(C(C)(C)C)c(O)cc1C	·	-19.7%	·	7.3%[13.5 µM]	·	12.9%[10 µM]
CCCn1c(N2CCN(CC(=O)c3c[nH]c4ccccc34)CC2)nc2c1c(=O)[nH]c(=O)n2C	6.8%	-16.9%	33.0%	12.6µM*	7.1	-28.1%
Cc1cc(=O)[nH]c(SCC(=O)Nc2ccc(C(=O)O)cc2)n1	1.8%	22.4µM*	6.5%[9.22 µM]	?	15.7	16.8%
CC(=O)OCC1OC(C#Cc2ccc(Cl)cc2)C=CC1OC(C)=O (centres undefined)	-2.8%[13.1 µM]	·	·	-1.0%[13.5 µM]	·	-7.2%[10 µM]
CC(CN1CCOCC1)C(=O)c1ccccc1 (centres undefined)	12.8%	-5.3%	-1.4%[9.22 µM]	31.6µM*	58.2	-8.2%
CCC1(C)Cc2ccccc2C(=S)N1 (centres undefined)	-3.0%	·	·	0.2%	·	·
COC(=O)CCC(=O)OC1(C)C(=O)C=C2C=C(C3CC3)OC=C2C1=O (centres undefined)	-13.9%	-5.4%	·	-4.0%	·	-17.6%
COc1ccccc1-c1ccc(NC2CCCC2)nn1	-2.7%	6.31µM*	11.4%	-0.1%	41.9	10.1%[10 µM]
Cc1cc(C(=O)NCC(c2ccco2)N(C)C)no1 (centres undefined)	6.3%	3.4%	-0.9%	0.7%	-92.8*	13.0%[10 µM]
Cc1ccc(C(c2nnnn2Cc2cccs2)N2CCN(Cc3ccc4c(c3)OCO4)CC2)cc1 (centres undefined)	2.4%	-15.2%	-10.5%	10µM*	-27.0	-36.9%
CCn1cc(C(=O)O)c(=O)c2cc(F)c(N/N=C/c3ccccc3[N+](=O)[O-])cc21	1.5%	-0.8%	?	-1.9%	2.3	0.0%[10 µM]
COc1ccc(Oc2ncc3nc(-c4cccs4)c(=O)n(C)c3n2)cc1	·	-17.7%	·	?	·	?
Cc1ccc(NC(=O)COC(=O)/C=C/c2ccc(Br)o2)cc1S(=O)(=O)N(C)C	-12.6%	·	2.6%	20µM*	·	-7.7%
CCN(C(=O)N(CC)c1ccccc1)c1ccccc1	-20.7%[21.7 µM]	-8.8%	·	?	·	-1.3%
